Here are results for 40 sequences from the supplement of paper PMC10338343.

± gives the standard deviation.

One assay relates to MILI (PIWIL2) piRISC loaded with L1MC piRNA (26 nt). As to the kind of experiment: pre-steady-state target cleavage rate (min^-1); guide: L1MC piRNA 5'p-UAACUAAAUACUAUGCAAGCUGUAGG; MIWI and MILI are mouse PIWI proteins and EfPiwi is from a freshwater sponge; tags in brackets are library labels; higher = faster piRNA-guided slicing of the target. Conditions: auxiliary factor: 500 nM mouse GTSF1. In short, it runs like this: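 With or without 500 nM GTSF1 partner protein, 1 nM active affinity-purified piRISC carrying one synthetic guide was mixed with 0.1 nM transcribed, DNA-blocked target RNA library in HEPES–potassium acetate buffer at 33 °C for 0–8 or 0–960 min. Uncleaved targets were sequenced and normalised to depth and to weakly complementary targets, three trials were pooled, and k3 was capped at 0.0001 min^-1. The pre-steady-state cleavage rate came from a burst-and-steady-state fit.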
With UCCUGGAUGAGCUUGCAUAGUAUUAACAAA, the “pre-steady-state target cleavage rate” value was 0.00849 ± 0.0045.

Regarding UCCUGGAUCAGCUUGCAUAGUAAAUACAAA, the “pre-steady-state target cleavage rate” value was 0.0497 ± 0.016. The same measure, in the same setting: then UCCUGGAACAGGAAGCAUAGUAUUUACAAA, with 0.061 ± 0.02; and UCCUGGAUGUCCUUGCAUAGCAUUUAGUUA, with 0.0257 ± 0.0079; and UCCUGGAUGAGCUUGCAUAGUAUUUUCUUA, with 0.0122 ± 0.0069. Still for that read-out and setting: in the case of UCCUGCUACAGCUUGCAUAGUAUAAACAAA it was 0.0722 ± 0.022; in that of UCCUCCUACAGCUUGGUAAGUAUUUAGAAA, 0.0543 ± 0.013. Turning to UCCUGGUUCAGCUUGCAUAGUAUUUUCAAA, the “pre-steady-state target cleavage rate” value came to 0.0427 ± 0.016. The same measure, in the same setting: then UCCUGGAUGUGCUUGCAUAGUAUUUACAUA, with 0.0112 ± 0.0044. Still for that read-out and setting: then UCCUGGAUCACGAUGCAUAGUAUUUUCAAA, with 0.0499 ± 0.012. Still for that read-out and setting: in the case of UCCUGCUACAGCUUGCAUAGUAAAUACAAA it was 0.0117 ± 0.006. On to UCCUGGAUGUCGUUGCAUAGAAUUUAGUUA, for which the “pre-steady-state target cleavage rate” value was 0.00458 ± 0.0035. UCCUGGAUCAGCUUGCAUAGUAUAUAGAAA: the “pre-steady-state target cleavage rate” value stood at 0.115 ± 0.03. Still for that read-out and setting: then UCCUGGAUGUCCAUGCAUAGUAUUUACUUA, with 0.0292 ± 0.0095. Regarding UCCUGGAUCAGCUUGCAUAGAAUUUUGUUA, the “pre-steady-state target cleavage rate” value is 0.038 ± 0.012. With UCCUGGAUGAGCUUGCAUUGAAUUUAGUUA, the “pre-steady-state target cleavage rate” value was 0.00697 ± 0.0027. Turning to UCCUGGUACAGCUUGCAUAGUUUUUACUUA, the “pre-steady-state target cleavage rate” value stood at 0.0154 ± 0.008. In the case of UCCUGGAUGUGCUUGGAUAGUAUUUAGAUA, the “pre-steady-state target cleavage rate” value worked out at 0.00891 ± 0.0052.

Turning to UCCUCCUUGUGCUUGCAUAGUAUUUUCAAA, the “pre-steady-state target cleavage rate” value stood at 0.0192 ± 0.0073. In the case of UCCUGGAUGUGCUAGCAUAGUAUAUAGUUA, the “pre-steady-state target cleavage rate” value came out at 0.115 ± 0.018. On the same count and under the same terms, in the case of UCCUGGAUGUCGAUGCAUAGUAUUUAGAAA it was 0.0516 ± 0.015; in that of UCCUGGUACUCCUUGCAUAGUAUUUAGUUA, 0.217 ± 0.046. Same read-out and setting: then UCCUGGUACAGCUUGCAGUAGUAUUUAGUUA, with 0.00495 ± 0.0037; and UCCUGGAUGUCCUUGCAUAGUUAAUAGUUA, with 0.00959 ± 0.0043.

As for UCCUGGUACAGCUUGCUAAGUAUUUAGUAA, the “pre-steady-state target cleavage rate” value was found to be 0.036 ± 0.012. For UCCUGGAUGUCGAAGCAUAGUAUUAAGUUA, the “pre-steady-state target cleavage rate” value was determined as 0.034 ± 0.0088. On the same count and under the same terms, in the case of UCCUCCUACAGCUACGAUAGUAUUUAGAAA it was 0.13 ± 0.029. UCCUCCUACAGCUUCGAUAGUAUUUACAAA: the “pre-steady-state target cleavage rate” value is 0.0556 ± 0.016. The same measure, in the same setting: in the case of UCCUGGUACAGCUUGCUAAGUAUUUAGAAA it was 0.0132 ± 0.0056. In the case of UCCUGCUACAGCUUCGUUAGUAUUUAGUAA, the “pre-steady-state target cleavage rate” value was 0.154 ± 0.033.

In the case of UCCUGGAUCAGCUUGGUAAGUAUUUAGUAA, the “pre-steady-state target cleavage rate” value was 0.0371 ± 0.011.

As to UCCUGGAUGUCCUUCGAUAGUAUUUAGUUA, the “pre-steady-state target cleavage rate” value was 0.00794 ± 0.0037. Same read-out and setting: in the case of UCCUGGAACAGGAAGCAUAGUAUUUAGAAA it was 0.049 ± 0.011; in that of UCCUGGAUCAGCUUGCAUAGUAUUUUCUUA, 0.0452 ± 0.013.

The assay is the same for the next values; noted with them: auxiliary factor: none (no GTSF1).
UCCUGGAUGUCGAACGUAUGUAUUUACAAA: the “pre-steady-state target cleavage rate” value is under 0.0001.

With UCCUGGUACAGCUUCGUUAGUAUUUAGAAA, the “pre-steady-state target cleavage rate” value is under 0.0001. Consider UCCUGGAUGUCGAACGAAAGUAUUUUGUUA, for which the “pre-steady-state target cleavage rate” value is under 0.0001. On the same count and under the same terms, in the case of UCCUGGUACAGCUUGCAUACUUUUUAGUUA it was 0.00598 ± 0.0037; in that of “UCCUGGAUGUCGAACGUAUGUAUUUUCAAA [g6:g11:cont:t1A]”, under 0.0001.

As for UCCUGGAUGUCGAACGUAAGUAAUUUGUUA, the “pre-steady-state target cleavage rate” value was under 0.0001.
